High-throughput results: PubChem BioAssay, several laboratories
Rows were chosen to be rich in hits. Some 4.2% of all compounds tested hit in one or more screens of this group.
NALP1 inh: NALP1 inflammasome inhibitors in reconstituted yeast, colorimetric, S. cerevisiae, triplicate retest; actives 0.61% (n = 280,000); inhibition, % at 10 µM; S. cerevisiae NALP1/ASC/caspase-1 growth, X-gal OD620, 72 h; in the data active means inhibition mostly above about 24%, no sharp cut-off; inactive means mostly below about 32%
tim10-1 inh: growth inhibitors of tim10-1 mutant yeast, primary screen, luminescence, uHTS; S. cerevisiae tim10-1 ts strain growth, BacTiter-Glo, 24 h; inhibition, % at 20 µM; actives 2.2% (n = 330,000);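 active means inhibition of at least 40%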;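 further: mutant grown at 25 °C; 0% = DMSO wells with yeast and 100% = wells holding no yeast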
PfHsp90 set2: growth inhibition of PfHsp90-expressing yeast, primary screen, antimalarial PfHsp90 inhibitor project, S. cerevisiae, BacTiter-Glo luminescence, single point, set 2; BacTiter-Glo ATP, 48 h; yeast lacking PDR1 and PDR3 efflux regulators; inhibition, % at 9.4 µM; actives 0.32% (n = 310,000); AID 504621, 2011;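 active means every replicate shows inhibition above about 80%, whatever the replicate mean, limit read from the data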;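 further: 0% = DMSO neutral controls and 100% = 20 µM radicicol positive controls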
tim23-1 inh: growth inhibitors of tim23-1 mutant yeast, primary screen, luminescence, uHTS; S. cerevisiae tim23-1 growth, BacTiter-Glo luminescence, 24 h; inhibition, % at 20 µM; actives 1.3% (n = 330,000);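 active means growth inhibition of the mutant yeast at or above 50%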;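 further: temperature-sensitive mutant grown at 25 °C; plate controls were DMSO-treated mutant yeast for no effect and medium wells lacking yeast for full effect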
TIM10 inh: growth inhibitors of isogenic TIM10 control yeast, primary screen, counter-screen for tim10-1 yeast inhibitor project, luminescence, uHTS; AID 463195, 2010; inhibition, % at 10 µM; actives 1.4% (n = 330,000); S. cerevisiae TIM10 strain growth, BacTiter-Glo luminescence, 24 h;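 active means inhibition of 40% or more at the single tested concentration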;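 further: wild-type TIM10 isogenic control strain grown at permissive 25 °C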
NALP3 yeast inh: NALP3 inflammasome inhibitors in reconstituted yeast, primary screen, luminescence, uHTS | Yeast reconstituted NLRP3/ASC/caspase-1, beta-gal luminescence, 24 h | inhibition, % at 10 µM | actives 0.39% (n = 330,000);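 active means inhibition of 50% or more; inactive means inhibition below 50%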;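 further: plate controls were induced DMSO wells for no effect and uninduced yeast grown without galactose for full effect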
NALP3 yeast conf: NALP3 inhibitors retested in yeast, confirmation, luminescence, single concentration; AID 435006, 2010; inhibition, % at 10 µM; yeast expressing human NALP3; shares compounds with NALP3 yeast inh; actives 81% (n = 1,300); in the data active means inhibition above about 48%
Casp1-ASC yeast: CASP1-PYCARD signaling inhibition in yeast, confirmatory test, counterassay for NLRP3 inhibitor program, one-dose | shares compounds with NALP3 yeast inh | yeast expressing Caspase-1-ASC, luminescence counter screen | inhibition, % at 10 µM | actives 66% (n = 1,000)
NALP3 retest: NALP3 inhibitors in yeast, repeat test, confirmation, luminescence, single concentration, retest. shares compounds with NALP3 yeast inh. yeast expressing human NALP3, luminescence read-out. inhibition, % at 10 µM. actives 53% (n = 1,000). AID 488794, 2010
An asterisk follows results filed as active; . = no result shown. Unless noted, no stated cut-off is given here; in the data, active means inhibition above about 50%; inactive means the rest.

SMILES | NALP1 inh | tim10-1 inh | PfHsp90 set2 | tim23-1 inh | TIM10 inh | NALP3 yeast inh | NALP3 yeast conf | Casp1-ASC yeast | NALP3 retest
CC(=O)Nc1ccc(NC(=O)C2CCN(C(=O)NC3CCCCC3)CC2)cc1 | -5.0 | -8.3 | -15.8 | 5.8 | 12.2 | 4.0 | . | . | .
C=C(CC[C@@H](O)C(C)(C)O)[C@H]1CC[C@]2(C)[C@@H]1CCC1[C@@]3(C)CCC(=O)C(C)(C)C3CC[C@]12C (stereo not given in full) | . | 3.5 | 22.8 | 16.6 | -8.8 | 54.4* | 45.6 | 51.9* | 37.5
O=C(COc1ccc(Br)cc1Cl)NC1CCCCC1 | 38.4 | -0.5 | 2.7 | 10.6 | -39.5 | 53.3* | 3.8 | . | .
CN1CCC(N(C)C(=S)NC(=O)c2cc(-c3cccc(Br)c3)nc3ccccc23)CC1 | 6.1 | 25.9 | -8.4 | 13.3 | 32.9 | 20.4 | . | . | .
CN1C(C(=O)NCc2ccc(OC(F)(F)F)cc2)CC2Cn3c(nc4ccccc43)C21 (stereo not given) | . | 28.1 | 5.4 | 22.3 | 14.5 | 11.7 | . | . | .
CCCC1CCC(c2ccc(OCC)cc2)=CC1=O (stereo not given) | 21.4 | -4.9 | 15.8 | 8.8 | -12.9 | 51.7* | 62.2* | 40.2 | 49.5
CCN=C1SC(CC(=O)Nc2sc(C)c(C)c2C(=O)OC)C(=O)N1CC (stereo not given) | 9.0 | -0.3 | 22.7 | -0.4 | -7.7 | 55.6* | 64.3* | 63.5* | 52.2*
O=C(COc1ccc(Br)cc1Br)NC1CCCC1 | 18.8 | -12.8 | -4.9 | -2.2 | -19.8 | 61.9* | 56.4* | 53.4* | 46.8
COc1ccc(CNC(=O)CCC(=O)N2CCN(S(=O)(=O)c3cc([N+](=O)[O-])ccc3C)CC2)cc1 | . | 7.1 | 24.8 | 11.5 | 2.5 | 18.5 | . | . | .
Cc1nn2c(N3CCN(C)CC3)cc(C(C)(C)C)nc2c1-c1ccccc1 | 22.9 | -51.8 | 4.2 | -15.2 | 20.1 | 19.0 | . | . | .
COc1cc(/C=C/C(=O)c2ccc(C)cc2)ccc1OCC#N | . | 27.7 | 3.2 | 44.7 | 33.2 | 25.3 | . | . | .
CCCCn1c(N)c(N(CCOC)C(=O)c2ccc(C)o2)c(=O)[nH]c1=O | . | 4.8 | . | -5.4 | -5.0 | 22.0 | . | . | .
O=C(NC1CC1)C1=C[C@H](C2CCCCC2)C[C@H](OCc2ccc(CO)cc2)O1 | 7.5 | 2.4 | 13.6 | 9.2 | 0.5 | 57.5* | 60.5* | 62.3* | 45.9
C#CCNC(=O)C1=C[C@H](C2CCCCC2)C[C@H](OCc2ccc(CO)cc2)O1 | -41.0 | 15.5 | -9.5 | 35.0 | 13.1 | 54.3* | 53.8* | 50.7* | 33.2
C/C(CC(=O)Nc1cccc(F)c1)=N\NC(=O)c1ccncc1 | 18.2 | 30.2 | -11.5 | 25.2 | 18.7 | 14.6 | . | . | .
Clc1nnc(N/N=C/c2ccccc2)c2ccccc12 | 8.2 | 20.5 | -7.3 | 9.7 | 15.7 | 60.1* | 71.3* | 49.0 | 33.5
CCCCCCCCNc1ncnc2ccccc12 | 19.2 | -27.4 | -3.3 | 20.2 | 12.9 | 81.6* | 76.3* | 79.8* | 78.8*
CCCSc1ccc([C@H]2N[C@@](C)(C(=O)OC)[C@H]3C(=O)N(C)C(=O)[C@@H]23)cc1 | . | 1.3 | -8.3 | 4.0 | -5.5 | 51.3* | 47.8 | 16.4 | 15.6
NC(CSCc1cccc(Br)c1)C(=O)O (stereo not given) | 3.6 | 17.9 | 3.8 | 19.6 | 0.0 | 16.5 | . | . | .
CC(=O)N1N=C(c2ccc(C)c([N+](=O)[O-])c2)OC1(C)C | 14.8 | 3.5 | 5.5 | 14.7 | 17.5 | 53.3* | 49.4* | 74.8* | 56.8*
